Test results taken from PubChem BioAssay (Tox21).
Records with an inconclusive call do not appear. Calls of active or inactive are those of the source. Calls come from the whole dose curve.

Assay: qHTS assay to identify small molecule agonists or antagonists of the thyroid stimulating hormone receptor (TSHR) signaling pathway - wild type cell line counter screen (AID 1259384)
Conditions: HEK293 wild type, cAMP HTRF counter-screen, active compounds read high; series mostly up to 92.4 µM; cAMP activity change: at the top concentration
Procedure, shortened: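 Counter screen in untransfected Hek293: compounds (15-point titration, triplicate) plus phosphodiesterase inhibitor Ro20-1724 added after 18 h plating; 30 min RT. Intracellular cAMP via competitive d2/cryptate immunoassay, 1 h incubation.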
% is set by controls: 0 for no effect and ±100 for the full control effect.

SMILES	cAMP activity change
CCOC(=O)C1CC(=O)C(=C(O)C2CC2)C(=O)C1 (centres undefined)	-2.04% (inactive)
Cc1ccc([N+](=O)[O-])cc1Cl	8.89% (inactive)
O=C(CCCl)NCc1ccccc1	-6.01% [at 42.5 µM] (inactive)
Cc1ccc(C)c(N)c1	-5.41% (inactive)
CCc1cc2cc(OC)c(OC)cc2c(Cc2ccccc2)n1	-1.53% [at 42.5 µM] (inactive)
NS(=O)(=O)c1cc(-c2nn[nH]n2)c(NCc2cccs2)cc1Cl	-0.933% [at 42.5 µM] (inactive)
Cc1ccc([N+](=O)[O-])c(N)c1	-0.0833% (inactive)
CN(C)C(=O)NC1(c2ccccc2)CCN(CCC[C@]2(c3ccc(Cl)c(Cl)c3)CCCN(C(=O)c3ccccc3)C2)CC1	-1.66% [at 18.9 µM] (inactive)
CC1=C2[C@H](/C=C(\C)C(=O)O)CC[C@@H](C)[C@H]2CC1	3.97% (inactive)
COC(=O)N[C@H](C(=O)N[C@@H](Cc1ccccc1)[C@@H](O)CN(Cc1ccc(-c2ccccn2)cc1)NC(=O)[C@@H](NC(=O)OC)C(C)(C)C)C(C)(C)C	-2.68% [at 42.5 µM] (inactive)
CCCCCOc1ccc(C2SC(=O)NC2=O)cc1OCC (centres undefined)	-0.0507% [at 42.5 µM] (inactive)
C=CCCC=C	1.45% (inactive)
C=CCCCCCCCCO	-0.738% (inactive)
O=c1[nH]c(=O)n([C@H]2C[C@H](O)[C@@H](CO)O2)cc1C(F)(F)F	0.622% [at 42.5 µM] (inactive)
FC(F)(F)C(Cl)(Cl)Cl	-4.54% (inactive)
O=S(=O)(O)C(F)(F)F	-1.59% (inactive)
Cc1c(-c2ccccc2)oc2c(C(=O)OCCN3CCCCC3)cccc2c1=O	-0.265% [at 42.5 µM] (inactive)
CC(C)O	-2.03% (inactive)
Cc1cn([C@@H]2O[C@H](CO)[C@@H](O)[C@@H]2F)c(=O)[nH]c1=O	-3.43% [at 42.5 µM] (inactive)
CCCCC(CC)COC(=O)COc1cc(Cl)c(Cl)cc1Cl (centres undefined)	9.85% (inactive)
O=C(O)c1ccccc1Nc1cc(Cl)ccc1C(=O)O	0.0654% [at 18.9 µM] (inactive)
COC(=O)/C=C(/C)N	1.8% [at 42.5 µM] (inactive)
CCCCCCn1c(=O)c2c(ncn2C)n(C)c1=O	-3.52% [at 42.5 µM] (inactive)
COc1cc(N)c(Cl)cc1C(=O)NC1CCN(Cc2ccccc2)CC1	0.71% [at 42.5 µM] (inactive)
Cc1ncc(CO)c(CN)c1O	-7.29% [at 42.5 µM] (inactive)
O=C1Nc2ccc([N+](=O)[O-])cc2C1=O	2.7% (inactive)
CCCCCCCCCC#N	-2.77% (inactive)
COc1ccccc1N1CCN(CCCNc2cc(=O)n(C)c(=O)n2C)CC1	5.22% [at 42.5 µM] (inactive)
CC(Oc1c(Cl)cccc1Cl)C1=NCCN1 (centres undefined)	0.204% [at 42.5 µM] (inactive)
